Assay outcomes (PubChem)
Cycloheximide cs: counter-screen for Shiga toxin inhibitors: cycloheximide protein synthesis inhibition | cell reporter, cycloheximide protein synthesis inhibition counterscreen | 12% of 300,000 active | max response, %; in the data active = max response mostly above about 13%, no sharp cut-off; inactive = mostly below about 14%; also: read at 38.3 µM for the half of the compounds with a filed dose; 0% is about no effect
Pf growth 96h: P. falciparum growth inhibition at 96 hours; Potency, µM (highest dose often 28.7 µM), without a hit: top-dose activity change, negative = inhibition, actives largely listed as inhibitors; 6.9% of 320,000 active; P. falciparum luciferase reporter growth, 96 h; AID 504834; also: potency is read from the fitted curve at half-maximal effect; % is scaled to controls: 0 for no effect and ±100 for the full control effect
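Infected RBCs, 2% Hct / 0.05% parasitemia final; luciferase-reporter P. falciparum; cpd 96 h, 37 C, 5% CO2; luciferase detection reagent; luminescence.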
Shiga toxin inh: Shiga toxin inhibition; Vero cells, Shiga toxin protein synthesis inhibition reporter; inhibition, % at 38.7 µM; 9.2% of 290,000 active; in the data active = inhibition mostly above about 28%, no sharp cut-off; inactive = mostly below about 43%; also: 0% is about no effect
Pf growth 48h: inhibits P. falciparum growth in the first generation, 48 h; P. falciparum luciferase growth in erythrocytes, 48 h; Potency, µM (series often up to 28.7 µM), without a hit: at the top dose activity change, negative = inhibition, most hits filed as inhibitors; 5.9% of 310,000 active; AID 504832; also: potency is read from the fitted curve at half-maximal effect; % is scaled to controls: 0 for no effect and ±100 for the full control effect
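Luminescence readout; reporter = integrated firefly luciferase in P. falciparum. RBC culture at 2% hematocrit, 0.1% parasitemia final, 37 C/5% CO2; decreased signal taken as growth inhibition.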
* = called active by the depositor; ? = inconclusive; nt = no result shown. Compounds with a hit are over-represented: about 21% of the library has one in this group of screens. Unless noted, calls follow the shape of the dose curve; as a rule, active = well fitted inhibition curve with a large enough effect; inconclusive = small, poorly fitted or top-dose-only effect, or another doubt; inactive = no such curve, though single readings can be large or run the other way.

SMILES	Cycloheximide cs	Pf growth 96h	Shiga toxin inh	Pf growth 48h
CCOc1ccc2c(c1)c1nnc(SCC(=O)NC3CC3)nc1n2C	-4.8	?	21.4	-14.1%
CN1CC(C(=O)c2ccc(F)cc2)C(c2ccc(F)cc2)C1 (stereo unspecified)	-5.0	-4.6%	-7.1	nt
CCOC(=O)C1(CC2CC2)CCN(C(=O)c2cc(C3CC3)nc3ccccc23)CC1	34.3*	?	55.4*	?
COc1ccccc1C(=O)N/C(=C/c1ccco1)C(=O)Nc1cccc(C(=O)O)c1	-2.6	373.9%	9.2	14.0%
CCN(CC)c1ccc(/C=C/c2ccc3ccc(OC)cc3[n+]2CC)cc1	6.4	-4.2%	-4.7	1.85µM*
O=C(COc1ccccc1Cl)N1CCN(c2ccccn2)CC1	nt	?	nt	-10.4%
CC(=O)Oc1ccc(Oc2ccc(-c3noc(C)n3)cc2)cc1	32.1*	nt	82.6*	61.1%
COc1ccccc1C1=NOC(Cn2c(NCCOCCO)nc3c2c(=O)n(C)c(=O)n3C)C1 (stereo unspecified)	-1.4	1.9%	15.0	4.2%
O=C(Nc1ccc(Nc2ccncc2)cc1)c1ccc(Nc2ccnc3ccc([N+](=O)[O-])cc23)cc1	0.9	0.0928µM*	-5.4	0.0928µM*
NC(N)=NCCC[C@H](N)C(=O)N1CCC[C@H]1C(=O)N1CCC[C@H]1C(=O)NCC(=O)N[C@@H](Cc1ccccc1)C(=O)N[C@@H](CO)C(=O)N1CCC[C@H]1C(=O)N[C@@H](Cc1ccccc1)C(=O)O	0.7	nt	-4.4	nt
Cc1ccsc1CN(C)C(=O)c1ccc(Oc2ccccc2)cc1	18.0*	-26.1%	63.3*	12.0%
COc1ccc(C(=O)Cn2cc[n+](C)c2)cc1	-2.7	118.6%	-17.0	11.7µM*
COCCN(Cc1nc(-c2ccc(-c3ccccc3)cc2)oc1C)C(C)C	31.0*	?	38.2*	154.0%
COc1ccccc1CCn1c(N)cc(=O)[nH]c1=O	-1.8	3.0%	-2.7	-2.2%
O=C(CCN1CCCC1)c1cccs1	5.5	-20.5%	-6.3	?
Cc1cc(Nc2ccc(F)c(F)c2)nc(-c2ccccc2O)n1	-2.7	?	-7.5	?
CCCCn1c(SCC(=O)Nc2cc(C)on2)nc2ccsc2c1=O	13.0	4.0%	-3.7	-3.4%
COCCOc1ccc(C(F)(F)F)cc1NC(=O)COC(=O)c1cc([N+](=O)[O-])ccc1N1CCOCC1	1.9	9.28µM*	-11.6	?
O=C(NC1CCN(C(=O)NCc2ccccc2)CC1)c1ccccc1	-2.5	9.1%	-10.3	3.0%
O=C(CSc1nc2ccccc2o1)c1ccc2c(c1)OCCO2	39.6*	nt	98.1*	79.0%
Cc1cccc(S(=O)(=O)N2CN(Cc3ccco3)c3nc4ccccc4nc32)c1	-2.9	?	-3.4	?
CC(C(N)=O)N1C(=O)c2cccc3cccc1c23 (stereo unspecified)	-3.9	nt	-13.4	2.2%
Cc1cc(/C=C\c2ccccc2)nc2ccccc12	30.3*	1.9%	119.5*	30.1%
COc1ccc(-c2nc(C#N)c(NCc3ccccc3Cl)o2)cc1	21.1	?	11.2	9.6%
Cc1nn(-c2ccccc2)nc1C(=O)Oc1cc(C(F)(F)F)nn1-c1ccccc1	-2.3	-29.2%	-2.4	0.37µM*
SMILES	Cycloheximide cs	Pf growth 96h	Shiga toxin inh	Pf growth 48h
CCOC(=O)CNC(=S)n1ncnc1N	-2.7	7.9%	-13.4	18.7%
C[C@]12CC[C@@H]3c4ccc(OC(=O)c5ccccc5)cc4CC[C@H]3[C@@H]1CC[C@@H]2O	4.8	8.28µM*	24.9	?
CCCn1c(C(CO)Nc2nc(-c3cccc(Br)c3)cs2)nc2ccccc21 (stereo unspecified)	-5.2	5.86µM*	-3.1	?
CCN1CCCC1CNC(=O)c1cc2c(-c3ccc(Cl)cc3)nn(C)c2s1 (stereo unspecified)	-1.4	18.6%	-1.9	nt
CC1SC(c2ccccc2Cl)NC1=O (stereo unspecified)	-1.2	11.7µM*	-16.9	nt
CCOC(=O)c1sc(NC(=O)/C=C/c2cnn(CC)c2C)c(C(=O)OCC)c1C	-3.7	8.28µM*	-1.2	?
CC(Oc1ccc(Cl)cc1Cl)C(=O)Nc1cccc(O)c1 (stereo unspecified)	30.8*	?	43.0	0.0%
COc1ccc(N(CC(=O)N2CCC(C(N)=O)CC2)S(=O)(=O)c2ccccc2)cc1	8.3	-25.6%	-10.7	2.8%
CC(=O)c1ccc(NC(=O)c2ccn[nH]2)cc1	35.0*	-1.7%	64.9*	71.6%
O=C(NCCCc1ccc(F)cc1)C1CCC(=O)N(CC2CCCCC2)C1 (stereo unspecified)	2.4	22.4%	-12.8	-7.3%
O=C(CN(c1ccccc1)S(=O)(=O)c1ccccc1[N+](=O)[O-])Nc1ccccc1C(=O)N1CCOCC1	7.2	35.7%	-14.5	-18.8%
O=C(O)COc1ccc(/C=C2\SC(=Nc3ccccc3)N(c3ccccc3)C2=O)cc1	-2.1	-10.0%	17.4	0.4%
COc1cc(C)c(NC(=O)C(=S)NCCc2ccccc2)cc1C	-3.1	2.33µM*	-19.2	0.8%
Cc1ccccc1NC(=S)NNc1ncc(C(F)(F)F)cc1Cl	3.0	-102.2%	19.1	nt
CCn1cc(CN2CCCC(C(=O)Nc3ccc(-c4cscn4)cc3)C2)cn1 (stereo unspecified)	12.2	23.6%	-31.6	13.7%
CCCCOC(=O)c1ccc(S(N)(=O)=O)o1	10.6*	?	-13.9	11.3%
Cc1ccc(N=C2C(=S)N(c3ccc(C)cc3)C(=N)N2/N=C/c2ccc(Cl)cc2)cc1	48.3*	?	74.3*	-22.7%
O=C(c1ccncc1)c1ccc(NC(=O)c2cccs2)cc1	29.2*	?	148.1*	-10.9%
Cn1c(=O)c2c(SCc3ccccn3)nc(CC(C)(C)C)nc2n(C)c1=O	1.5	?	1.5	11.7µM*
CCOc1cc(/C=C2\SC(N)=NC2=O)ccc1O	3.7	?	14.1	0.0%
Cc1ccc(N2C(=O)NC(=O)/C(=C/C=C/c3ccco3)C2=O)cc1	24.0*	-0.3%	25.8*	6.9%
N#Cc1ccc(COc2cccnc2[N+](=O)[O-])cc1	8.2	30.5%	11.5	?
Clc1ccccc1Cn1nnc2c(Nc3ccccc3)ncnc21	15.6*	?	79.2	-8.4%
COc1ccccc1OCc1nnc(SCC(=O)Nc2ccc(N3CCOCC3)cc2)n1C	8.5	-1.2%	-4.0	-3.9%
CC(C)C[C@@H]1NC(=O)[C@H](Cc2ccc(O)cc2)NC(=O)c2cc([N+](=O)[O-])cc(I)c2NCCC[C@@H](C(N)=O)NC1=O	-3.6	10.4µM*	-10.7	?
COc1ccc(/C=C/C(=O)NC2=NCCS2)cc1OC	37.8*	29.3%	69.7*	33.6%
CCn1nc(C(=O)Nc2cccc(S(=O)(=O)N3CCCC3)c2)c2ccccc2c1=O	nt	?	nt	13.1µM*
CC(C)CC1NC(=O)N(CC(=O)N2c3ccccc3NC(=O)C2(C)C)C1=O (stereo unspecified)	-4.4	-3.0%	-6.3	142.1%
Cc1cc[n+](-c2nc3ccccc3nc2[N-]S(=O)(=O)c2ccccc2)cc1	-0.7	-10.7%	30.5	8.7%
COc1cccc(NC(=S)Nc2cc(C)cc(C)n2)c1	49.2*	91.0%	56.1*	121.9%
